{"source": "PubChem BioAssay", "key": {"[1]": {"test": "small molecules captured by biotinylated probe aFSTL3 – biochemical, small-molecule microarray, fluorescence 635/667, stem cell growth factor project, primary screen (AID 1064);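 further: measures binding of the biotinylated anti-FSTL3 antibody to printed compounds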", "conditions": "higher = more signal"}, "[2]": {"test": "binders from COS7 lysate, DM2A8 probe, primary screen, torsin A project, cell lysate, small-molecule microarray, fluorescence 635/667 (AID 1065)", "conditions": "higher = more signal, COS7 lysate expressing mutant human TOR1A"}, "[3]": {"test": "small molecules captured by biotinylated probe aFGF2 – biochemical, small-molecule microarray, fluorescence 635/667, stem cell growth factor project, primary screen (AID 1067);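 further: measures binding of biotinylated aFGF2 protein to printed compounds on slides; z-score merges feature fluorescence and signal-to-noise across triplicate slides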", "conditions": "higher = more signal"}, "[4]": {"test": "small molecules captured by biotinylated probe aFGF10 – biochemical, small-molecule microarray, fluorescence 635/667, stem cell growth factor project, primary screen (AID 1071);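 further: score merges 667 nm spot intensity and signal to noise from triplicate slides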", "conditions": "higher = more signal"}, "[5]": {"biological_target": "Neurogenic locus notch homolog protein 2 (Homo sapiens) (UniProt Q04721)", "sequence (Q04721 whole entry, looked up)": "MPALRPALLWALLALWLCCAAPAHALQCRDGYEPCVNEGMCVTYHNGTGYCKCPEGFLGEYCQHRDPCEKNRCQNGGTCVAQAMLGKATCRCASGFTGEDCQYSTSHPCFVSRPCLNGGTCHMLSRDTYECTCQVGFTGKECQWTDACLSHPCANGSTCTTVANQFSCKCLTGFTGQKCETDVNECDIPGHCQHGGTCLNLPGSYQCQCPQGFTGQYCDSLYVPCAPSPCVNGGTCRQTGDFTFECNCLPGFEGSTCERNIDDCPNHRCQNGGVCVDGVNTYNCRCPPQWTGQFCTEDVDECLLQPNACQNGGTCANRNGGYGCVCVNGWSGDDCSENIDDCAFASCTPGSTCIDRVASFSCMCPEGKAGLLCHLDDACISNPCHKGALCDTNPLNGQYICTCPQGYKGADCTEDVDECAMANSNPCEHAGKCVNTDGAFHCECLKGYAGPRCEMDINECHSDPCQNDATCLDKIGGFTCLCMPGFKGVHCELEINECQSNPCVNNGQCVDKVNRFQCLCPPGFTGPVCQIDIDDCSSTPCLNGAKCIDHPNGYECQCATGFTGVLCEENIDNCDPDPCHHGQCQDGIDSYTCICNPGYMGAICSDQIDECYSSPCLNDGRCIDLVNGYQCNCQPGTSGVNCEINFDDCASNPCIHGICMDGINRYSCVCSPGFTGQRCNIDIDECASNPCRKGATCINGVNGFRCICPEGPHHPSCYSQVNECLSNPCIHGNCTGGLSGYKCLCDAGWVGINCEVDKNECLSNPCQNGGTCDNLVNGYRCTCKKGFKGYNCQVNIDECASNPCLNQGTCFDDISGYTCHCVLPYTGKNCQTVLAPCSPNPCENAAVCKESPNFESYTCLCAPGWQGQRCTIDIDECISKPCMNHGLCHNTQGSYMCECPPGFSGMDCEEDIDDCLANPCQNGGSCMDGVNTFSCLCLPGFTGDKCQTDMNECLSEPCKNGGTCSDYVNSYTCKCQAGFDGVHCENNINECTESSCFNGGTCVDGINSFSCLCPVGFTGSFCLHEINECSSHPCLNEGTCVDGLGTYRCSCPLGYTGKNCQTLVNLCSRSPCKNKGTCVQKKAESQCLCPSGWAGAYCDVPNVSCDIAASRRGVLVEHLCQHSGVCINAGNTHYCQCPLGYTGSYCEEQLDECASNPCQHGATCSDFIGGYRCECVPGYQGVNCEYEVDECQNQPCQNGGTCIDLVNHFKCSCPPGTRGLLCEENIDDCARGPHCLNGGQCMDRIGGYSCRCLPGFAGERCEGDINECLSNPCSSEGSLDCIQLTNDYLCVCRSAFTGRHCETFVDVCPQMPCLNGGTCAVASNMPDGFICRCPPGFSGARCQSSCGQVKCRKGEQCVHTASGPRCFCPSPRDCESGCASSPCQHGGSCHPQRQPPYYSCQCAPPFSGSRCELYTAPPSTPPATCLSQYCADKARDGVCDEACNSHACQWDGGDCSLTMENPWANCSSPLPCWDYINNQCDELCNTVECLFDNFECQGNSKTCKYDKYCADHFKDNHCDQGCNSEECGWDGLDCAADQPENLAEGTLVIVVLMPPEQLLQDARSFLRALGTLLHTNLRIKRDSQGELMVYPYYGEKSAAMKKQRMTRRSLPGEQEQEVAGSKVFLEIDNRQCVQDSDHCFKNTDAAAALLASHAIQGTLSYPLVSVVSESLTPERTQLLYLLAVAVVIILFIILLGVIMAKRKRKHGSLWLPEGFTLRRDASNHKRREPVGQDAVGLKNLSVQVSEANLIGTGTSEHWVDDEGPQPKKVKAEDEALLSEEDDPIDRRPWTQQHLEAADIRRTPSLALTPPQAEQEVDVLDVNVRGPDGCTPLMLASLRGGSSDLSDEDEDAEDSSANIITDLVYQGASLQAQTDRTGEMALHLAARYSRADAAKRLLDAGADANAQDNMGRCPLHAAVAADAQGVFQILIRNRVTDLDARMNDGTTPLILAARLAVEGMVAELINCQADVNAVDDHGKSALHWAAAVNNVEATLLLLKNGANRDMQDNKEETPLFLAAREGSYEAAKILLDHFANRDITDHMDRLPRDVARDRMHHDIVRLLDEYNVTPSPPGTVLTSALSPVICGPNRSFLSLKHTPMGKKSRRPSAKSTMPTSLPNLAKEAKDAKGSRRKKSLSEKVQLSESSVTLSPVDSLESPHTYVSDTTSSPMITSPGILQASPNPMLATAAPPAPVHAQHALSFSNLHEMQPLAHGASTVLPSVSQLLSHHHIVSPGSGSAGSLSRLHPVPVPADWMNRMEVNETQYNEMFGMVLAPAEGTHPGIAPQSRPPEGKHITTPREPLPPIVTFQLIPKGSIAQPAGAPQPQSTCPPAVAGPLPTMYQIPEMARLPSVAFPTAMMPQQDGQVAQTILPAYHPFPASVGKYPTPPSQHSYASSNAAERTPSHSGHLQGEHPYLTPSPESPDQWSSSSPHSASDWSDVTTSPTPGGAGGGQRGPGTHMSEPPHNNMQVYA", "test": "small molecules binding Notch2 protein – biochemical, small-molecule microarray, 635 nm fluorescence, stem cell growth factors, primary screen (AID 1073)", "conditions": "higher = more signal"}, "[6]": {"biological_target": "Pro-neuregulin-1, membrane-bound isoform (Homo sapiens) (UniProt Q02297)", "sequence (Q02297 whole entry, looked up, canonical isoform)": "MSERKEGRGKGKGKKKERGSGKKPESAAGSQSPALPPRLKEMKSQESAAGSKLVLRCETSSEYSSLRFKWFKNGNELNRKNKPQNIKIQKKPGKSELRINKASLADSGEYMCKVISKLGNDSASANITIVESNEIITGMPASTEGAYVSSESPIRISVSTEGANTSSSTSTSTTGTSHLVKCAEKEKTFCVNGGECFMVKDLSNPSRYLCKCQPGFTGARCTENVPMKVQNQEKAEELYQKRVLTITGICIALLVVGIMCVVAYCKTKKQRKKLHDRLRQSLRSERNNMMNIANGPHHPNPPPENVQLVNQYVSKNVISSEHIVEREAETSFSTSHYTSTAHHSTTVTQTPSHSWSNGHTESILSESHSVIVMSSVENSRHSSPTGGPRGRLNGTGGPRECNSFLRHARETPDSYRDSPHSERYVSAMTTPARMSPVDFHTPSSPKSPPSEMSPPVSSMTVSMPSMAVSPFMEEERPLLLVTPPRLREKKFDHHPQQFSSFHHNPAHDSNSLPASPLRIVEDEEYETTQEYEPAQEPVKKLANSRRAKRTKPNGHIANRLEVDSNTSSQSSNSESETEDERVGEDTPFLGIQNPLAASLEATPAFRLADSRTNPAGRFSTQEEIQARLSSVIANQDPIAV", "test": "small molecules binding neuregulin-1 protein – biochemical, small-molecule microarray, fluorescence 635/667, psychiatric disease protein project, primary screen (AID 1075);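 further: score combines 667 nm spot fluorescence with signal to noise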", "conditions": "NRG1 binding, 635 nm fluorescence, higher = more signal"}, "[7]": {"tested_on": "Neuregulin-1 EGF-like domain", "test": "small molecules binding NRG1 EGF domain – biochemical, small-molecule microarray, 635 nm fluorescence, primary screen (AID 1081);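 further: binding of the protein to compounds printed on small-molecule microarray slides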", "conditions": "higher = more signal"}, "[8]": {"test": "FRG1 expression reporter modulators in myotubes – cell-based, C2C12 myotubes, firefly/Renilla luciferase, luminescence, FRG1 inhibition for FSHD, primary screen (AID 1084)", "conditions": "FRG1 promoter luciferase, higher = more signal, called active from +8 up or from −8 down"}, "[9]": {"test": "small molecules captured by biotinylated probe aFST – biochemical, small-molecule microarray, fluorescence 635/667, stem cell growth factor project, primary screen (AID 1086);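 further: score merges 667 nm fluorescence with signal-to-noise of each printed compound spot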", "conditions": "higher = more signal"}, "[10]": {"test": "binders of probe aHhip on microarray, primary screen, stem cell growth factor project, biochemical, small-molecule microarray, fluorescence 635/667 (AID 1087);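 further: score merges spot fluorescence at 667nm with spot signal to noise ratio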", "conditions": "higher = more signal"}}, "note": "Calls of active or inactive are those of the source.", "data": [{"molecule": "CCCN1C(=O)[C@]2(Cc3ccccc31)N=C(c1ccc(OCCCO)cc1)O[C@@H]2c1ccccc1", "values": [{"measurement": "composite z-score", "setting": "[1]", "value": 0.552}, {"measurement": "composite z-score", "setting": "[2]", "value": 0.176}, {"measurement": "composite z-score", "setting": "[3]", "value": 0.0732}, {"measurement": "composite z-score", "setting": "[4]", "value": -0.139}, {"measurement": "composite z-score", "setting": "[5]", "value": 0.118}, {"measurement": "composite z-score", "setting": "[6]", "value": 1.3}, {"measurement": "composite z-score", "setting": "[7]", "value": 1.23}, {"measurement": "z-score", "setting": "[8]", "value": "-1.9 (inactive)"}, {"measurement": "composite z-score", "setting": "[9]", "value": 0.311}, {"measurement": "composite z-score", "setting": "[10]", "value": 0.22}]}, {"molecule": "CCOC(=O)C[C@H]1[C@H](OC(=O)c2ccc(C(=O)c3ccccc3)cc2)[C@@H](NC(=O)C2CCCCC2)c2cc(OCCCO)ccc2N1C(=O)c1ccc2ccccc2n1", "values": [{"measurement": "composite z-score", "setting": "[1]", "value": -0.244}, {"measurement": "composite z-score", "setting": "[2]", "value": 0.213}, {"measurement": "composite z-score", "setting": "[3]", "value": -0.0885}, {"measurement": "composite z-score", "setting": "[4]", "value": 0.735}, {"measurement": "composite z-score", "setting": "[5]", "value": 1.03}, {"measurement": "composite z-score", "setting": "[6]", "value": 0.532}, {"measurement": "composite z-score", "setting": "[7]", "value": 0.722}, {"measurement": "z-score", "setting": "[8]", "value": "0.0852 (inactive)"}, {"measurement": "composite z-score", "setting": "[9]", "value": 0.842}, {"measurement": "composite z-score", "setting": "[10]", "value": 0.382}]}, {"molecule": "COCCOC(=O)N1C(=O)[C@@]2(c3cc(C#CC4(O)CCCCCC4)ccc31)[C@H](c1ccc(O)cc1)N1[C@H](c3ccccc3)[C@H](c3ccccc3)OC(=O)[C@H]1[C@@H]2C(=O)N1CCN(c2ncccn2)CC1", "values": [{"measurement": "composite z-score", "setting": "[1]", "value": -0.133}, {"measurement": "composite z-score", "setting": "[2]", "value": 0.837}, {"measurement": "composite z-score", "setting": "[3]", "value": 0.0702}, {"measurement": "composite z-score", "setting": "[4]", "value": 0.292}, {"measurement": "composite z-score", "setting": "[5]", "value": 0.895}, {"measurement": "composite z-score", "setting": "[6]", "value": 1.33}, {"measurement": "composite z-score", "setting": "[7]", "value": 1.24}, {"measurement": "z-score", "setting": "[8]", "value": "0.821 (inactive)"}, {"measurement": "composite z-score", "setting": "[9]", "value": 0.756}, {"measurement": "composite z-score", "setting": "[10]", "value": 0.132}]}, {"molecule": "CCCCNC(=O)c1ccc(C#CC(C)(C)C)c(OC(C)=O)c1", "values": [{"measurement": "composite z-score", "setting": "[1]", "value": -0.769}, {"measurement": "composite z-score", "setting": "[2]", "value": 0.212}, {"measurement": "composite z-score", "setting": "[3]", "value": -0.132}, {"measurement": "composite z-score", "setting": "[4]", "value": 0.572}, {"measurement": "composite z-score", "setting": "[5]", "value": 1.04}, {"measurement": "composite z-score", "setting": "[6]", "value": 0.158}, {"measurement": "composite z-score", "setting": "[7]", "value": 0.865}, {"measurement": "z-score", "setting": "[8]", "value": "4.66 (inactive)"}, {"measurement": "composite z-score", "setting": "[9]", "value": 0.031}, {"measurement": "composite z-score", "setting": "[10]", "value": -0.0994}]}, {"molecule": "CCCC[C@@H](O)C1=C(COC)C[C@H]2C(=O)N(Cc3ccccc3)C(=O)[C@H]2[C@H]1CO", "values": [{"measurement": "composite z-score", "setting": "[1]", "value": -1.06}, {"measurement": "composite z-score", "setting": "[2]", "value": 0.0076}, {"measurement": "composite z-score", "setting": "[3]", "value": -0.0969}, {"measurement": "composite z-score", "setting": "[4]", "value": 0.58}, {"measurement": "composite z-score", "setting": "[5]", "value": 0.395}, {"measurement": "composite z-score", "setting": "[6]", "value": 0.179}, {"measurement": "composite z-score", "setting": "[7]", "value": 0.159}, {"measurement": "z-score", "setting": "[8]", "value": "0.646 (inactive)"}, {"measurement": "composite z-score", "setting": "[9]", "value": -0.173}, {"measurement": "composite z-score", "setting": "[10]", "value": -0.0645}]}, {"molecule": "COCCCNC(=O)[C@@]1(Sc2ccc(C)cc2)CC(=O)N(C2Cc3ccccc3C2)[C@@H]1c1ccc(CO)cc1", "values": [{"measurement": "composite z-score", "setting": "[1]", "value": 0.667}, {"measurement": "composite z-score", "setting": "[2]", "value": -1.94}, {"measurement": "composite z-score", "setting": "[3]", "value": -0.16}, {"measurement": "composite z-score", "setting": "[4]", "value": -0.459}, {"measurement": "composite z-score", "setting": "[5]", "value": -1.12}, {"measurement": "composite z-score", "setting": "[6]", "value": 1.47}, {"measurement": "composite z-score", "setting": "[7]", "value": 1.32}, {"measurement": "z-score", "setting": "[8]", "value": "-1.11 (inactive)"}, {"measurement": "composite z-score", "setting": "[9]", "value": -0.213}, {"measurement": "composite z-score", "setting": "[10]", "value": -0.164}]}, {"molecule": "COC(=O)C1=CC(CCCO)=CC(c2cccs2)N(Cc2cccc(OC(F)(F)F)c2)C=C1C(=O)OC", "note": "(stereo not given)", "values": [{"measurement": "composite z-score", "setting": "[1]", "value": -0.55}, {"measurement": "composite z-score", "setting": "[2]", "value": 0.203}, {"measurement": "composite z-score", "setting": "[3]", "value": 0.11}, {"measurement": "composite z-score", "setting": "[4]", "value": 0.583}, {"measurement": "composite z-score", "setting": "[5]", "value": 1.51}, {"measurement": "composite z-score", "setting": "[6]", "value": 1.93}, {"measurement": "composite z-score", "setting": "[7]", "value": 1.2}, {"measurement": "z-score", "setting": "[8]", "value": "0.0099 (inactive)"}, {"measurement": "composite z-score", "setting": "[9]", "value": 1.5}, {"measurement": "composite z-score", "setting": "[10]", "value": 0.0053}]}, {"molecule": "CC(C)c1ccc(NN2C(C(O)c3ccc(C#N)cc3)C=CC3C(=O)N(c4ccccc4)C(=O)C32)cc1", "note": "(stereo not given)", "values": [{"measurement": "composite z-score", "setting": "[1]", "value": 0.546}, {"measurement": "composite z-score", "setting": "[2]", "value": 0.0853}, {"measurement": "composite z-score", "setting": "[3]", "value": 0.105}, {"measurement": "composite z-score", "setting": "[4]", "value": 1.15}, {"measurement": "composite z-score", "setting": "[5]", "value": 1.72}, {"measurement": "composite z-score", "setting": "[6]", "value": 1.87}, {"measurement": "composite z-score", "setting": "[7]", "value": 1}, {"measurement": "z-score", "setting": "[8]", "value": "-2.97 (inactive)"}, {"measurement": "composite z-score", "setting": "[9]", "value": 1.8}, {"measurement": "composite z-score", "setting": "[10]", "value": -0.0704}]}, {"molecule": "CC(CO)N1C(=O)[C@]2(C)C3C(=O)OCCC/C=C\\[C@H]3OC23C=CCN(c2ccc(Cl)cc2)C(=O)[C@@H]13", "note": "(stereo not given in full)", "values": [{"measurement": "composite z-score", "setting": "[1]", "value": -0.167}, {"measurement": "composite z-score", "setting": "[2]", "value": -0.258}, {"measurement": "composite z-score", "setting": "[3]", "value": -0.19}, {"measurement": "composite z-score", "setting": "[4]", "value": 0.0755}, {"measurement": "composite z-score", "setting": "[5]", "value": -0.27}, {"measurement": "composite z-score", "setting": "[6]", "value": -0.639}, {"measurement": "composite z-score", "setting": "[7]", "value": 1.25}, {"measurement": "z-score", "setting": "[8]", "value": "-0.906 (inactive)"}, {"measurement": "composite z-score", "setting": "[9]", "value": -0.456}, {"measurement": "composite z-score", "setting": "[10]", "value": -0.266}]}, {"molecule": "COc1ccc([Si](C)(C)[C@@H]2[C@@H](CCO)O[C@]3(C(=O)N(Cc4cccc(NC(=O)[C@H](C)O)c4)c4ccccc43)[C@H]2C)cc1", "values": [{"measurement": "composite z-score", "setting": "[1]", "value": -0.328}, {"measurement": "composite z-score", "setting": "[2]", "value": 0.263}, {"measurement": "composite z-score", "setting": "[3]", "value": -0.053}, {"measurement": "composite z-score", "setting": "[4]", "value": 1.23}, {"measurement": "composite z-score", "setting": "[5]", "value": 0.487}, {"measurement": "composite z-score", "setting": "[6]", "value": 1.07}, {"measurement": "composite z-score", "setting": "[7]", "value": 1.14}, {"measurement": "z-score", "setting": "[8]", "value": "-3.53 (inactive)"}, {"measurement": "composite z-score", "setting": "[9]", "value": 0.146}, {"measurement": "composite z-score", "setting": "[10]", "value": -0.249}]}, {"molecule": "CCOC(=O)C[C@H]1[C@H](OC(=O)c2cc3ccccc3oc2=O)[C@@H](NC(=O)c2ccccc2)c2cc(OCCCO)ccc2N1C(=O)c1ccccc1", "values": [{"measurement": "composite z-score", "setting": "[1]", "value": -0.319}, {"measurement": "composite z-score", "setting": "[2]", "value": 0.524}, {"measurement": "composite z-score", "setting": "[3]", "value": -0.105}, {"measurement": "composite z-score", "setting": "[4]", "value": 0.462}, {"measurement": "composite z-score", "setting": "[5]", "value": 1.17}, {"measurement": "composite z-score", "setting": "[6]", "value": 0.0287}, {"measurement": "composite z-score", "setting": "[7]", "value": 0.819}, {"measurement": "z-score", "setting": "[8]", "value": "1.57 (inactive)"}, {"measurement": "composite z-score", "setting": "[9]", "value": 0.349}, {"measurement": "composite z-score", "setting": "[10]", "value": -0.199}]}]}
